Screening data (PubChem)
Rows were chosen to be rich in hits. Some 22% of all compounds tested hit in one or more screens of this group.
Measles CPE – compounds protecting cells from measles virus cytopathic effect, primary screen, measles RdRp inhibitor project, single point, MLSMR library, absorbance; Measles virus-infected cells, CPE protection; protection (pct of control), % at 4 µM; 1.5% of 140,000 active; in the data active = protection mostly above about 24%, no sharp cut-off; inactive = mostly below about 26%
CYP2C19 act – human CYP2C19 activators, primary screen, biochemical, luminescence. Cytochrome P450 2C19 (Homo sapiens), P33261. AID 1025, 2008. recombinant CYP2C19, luciferin-H EGE luminescence; active compounds read high; 0 = fully inhibited enzyme, 1 = untreated enzyme. activation factor at 5 µM. 96,000 tested, under 10 active;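 active = activation factor of at least 2 at 5 µM in the primary screen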;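 note: 0 = wells with 2.5 mM tranylcypromine and 1 = vehicle-only wells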
Target sequence (P33261 whole entry, looked up): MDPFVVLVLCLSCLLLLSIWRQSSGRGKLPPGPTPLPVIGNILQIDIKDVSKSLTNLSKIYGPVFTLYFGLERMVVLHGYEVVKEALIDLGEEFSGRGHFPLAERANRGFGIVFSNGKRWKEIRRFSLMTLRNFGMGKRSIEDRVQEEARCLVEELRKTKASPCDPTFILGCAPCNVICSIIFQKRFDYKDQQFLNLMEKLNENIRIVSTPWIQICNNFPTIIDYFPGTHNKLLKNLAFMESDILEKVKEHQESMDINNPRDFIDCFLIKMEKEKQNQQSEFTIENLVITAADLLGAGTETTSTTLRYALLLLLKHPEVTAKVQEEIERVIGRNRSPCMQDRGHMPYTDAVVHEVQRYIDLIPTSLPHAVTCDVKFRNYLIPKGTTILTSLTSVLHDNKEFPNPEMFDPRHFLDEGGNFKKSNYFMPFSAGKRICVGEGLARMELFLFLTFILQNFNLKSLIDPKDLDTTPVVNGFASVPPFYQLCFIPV
CYP2C19 inhib – blockers of cytochrome P450 2C19 activity – biochemical, luminescence, ADME assay, primary screen; CYP2C19 Supersomes, luciferin-H EGE luminescence, 30 min; inhibition, % at 5 µM; 21% of 96,000 active; AID 778, 2007;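 active = CYP2C19 inhibition above a set limit at 5 µM in the primary screen, cut at about 50% in these data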;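 note: plate controls were negative control wells for no effect and 2.5 mM tranylcypromine positive control for full effect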
CYP2C9 activ – human CYP2C9 activators, primary screen, biochemical, luminescence. Cytochrome P450 2C9 (Homo sapiens), P11712. activation factor at 5 µM. recombinant CYP2C9, luciferin-H conversion; active compounds read high; factor 1 = untreated enzyme, 0 = blocked. 1.4% of 96,000 active;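 active = activation factor of 2 or more for CYP2C9 at a 5 µM dose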;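 note: 0 = sulfaphenazole-blocked wells and 1 = vehicle-only wells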
CYP2C9 inhib – blockers of cytochrome P450 2C9 activity – biochemical, luminescence, ADME assay, primary screen. AID 777, 2007. inhibition, % at 5 µM. P11712. 20% of 96,000 active. CYP2C9 Supersomes, luciferin-H conversion;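 active = blocking of liver enzyme CYP2C9 beyond about 50% at 5 µM, limit read from the data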
The depositor's hits bear a star; / = not tested or not shown.

SMILES	Measles CPE	CYP2C19 act	CYP2C19 inhib	CYP2C9 activ	CYP2C9 inhib
CC(C(=O)N1CCOCC1)(c1ccccc1)c1ccccc1	8	0.1	94*	0.8	24
COc1ccc(OC)c(S(=O)(=O)Nc2ccc(OCC(=O)O)cc2)c1	4	1	-4	1	2
O=C(NC1CCCC1)C(c1cccnc1)N(C(=O)c1csnn1)C1CC1 (configuration not stated)	7	0.7	32	0.9	6
COc1ccc(CNC(=S)Nc2cc(C)cc(C)c2)cc1	20	0.9	5	2*	-98
CCOC(=O)/C(C#N)=C1/C=CN(C)C(C)=N1	29*	1.1	-9	1.1	-6
CCN(C(=O)CN1CCN(c2ccc(O)cc2)CC1)c1c(N)n(Cc2ccccc2)c(=O)[nH]c1=O	9	1	0	1	-2
COCCNC(=O)Cn1c(=O)n(C)c2ccccc21	4	1	-3	1	3
COc1ccccc1NC(=O)CSc1nnc(-c2ccncc2)o1	/	0.2	84*	0.7	30
CCc1c(C#N)c(SCCC(=O)Nc2ccc(C)cc2)nc2c1C(=O)CC(C)(C)C2	5	0	96*	0	95*
CCCCNC(=O)C1CCCN1C(=O)Nc1cccc(OC)c1 (configuration not stated)	6	1.1	-7	1.1	-8
Cc1ccc(NC(=O)NCCN2C(=O)C3C4C=CC(C4)C3C2=O)cc1 (configuration not stated)	12	0.1	91*	0.9	13
Cc1cccc(-n2c(CCN3C(=O)c4ccccc4C3=O)nc3ccccc3c2=O)n1	14	0.9	12	0.9	10
CCn1c(=S)sc2c(=O)n(-c3ccccc3)c(SCC(=O)NCc3ccco3)nc21	27	0.7	29	0.6	35
CCc1ccccc1NC(=O)N[C@H](C(=O)O)C(C)CC (some centres not stated)	2	0.9	9	0.9	15
O=C1CCC/C(=N\NC(=O)c2ccc(NS(=O)(=O)c3ccc(Br)cc3)cc2)C1	3	/	/	/	/
CCOC(=O)Cc1csc(NC(=O)c2sc3nc4cc(C)ccc4cc3c2N)n1	24	/	/	/	/
COc1ccc(NCC(=O)Nc2ccccc2C#N)cc1Cl	9	0.1	95*	0.4	59*
Cc1ccc(Cl)cc1N1CCN(C(=O)c2ccc(CN3CCOCC3)cc2)CC1	6	0.4	60*	0.3	67*
Cn1c(Cc2c[nH]c3ccccc23)n[nH]c1=S	7	0.3	67*	0.6	38
COc1ccc(N(C(=O)COc2ccccc2OC)S(=O)(=O)c2ccc(C)cc2)cc1	3	0.6	40	0.5	52*
Cc1ccc(-c2csc(NC(=O)c3ccc4c(=O)n5c(nc4c3)CCCCC5)n2)cc1	56*	/	/	/	/
Oc1ccc(-c2n[nH]c(=S)n2Cc2ccco2)cc1	25	0.7	31	0.3	68*
CCCCNC(=S)NNC(=O)c1sccc1C	4	0.1	88*	0.9	12
CN(Cc1nc(-c2cccnc2)no1)S(=O)(=O)c1ccccc1	15	0.3	74*	0.9	15
COCCn1nnnc1SCC(=O)c1ccccc1	4	0.3	67*	1.9	-89
SMILES	Measles CPE	CYP2C19 act	CYP2C19 inhib	CYP2C9 activ	CYP2C9 inhib
Cc1[nH]nc2c1C1(CCC(c3ccccc3)CC1)C(C#N)=C(N)O2 (configuration not stated)	12	0.6	42	0.7	31
CCOC(=O)CSc1nc(C)c(C(C)=O)cc1C#N	25	0.6	38	0.8	20
COCC(=O)Nc1nc(-c2ccc(C)cc2)c(C)s1	7	/	/	/	/
CCOc1ccc(C2N(c3ccc(OC)cc3)C(=O)C3CCCN32)cc1OC (configuration not stated)	26	0.8	22	0.6	37
Cc1oc(-c2ccccc2F)nc1CN1CCC(C(=O)NCCC2=CCCCC2)CC1	24*	1	5	2.3*	-127
Cc1ccccc1NC(=O)NCCc1nc2ccccc2[nH]1	15	0.4	60*	0.7	29
COc1ccccc1CNS(=O)(=O)c1ccc(NC(C)=O)cc1	/	0.2	77*	2.1*	-114
Cc1cc(Nc2ccccc2C(=O)O)nc2nc3ccccc3c(=O)n12	22	0.9	14	0.6	36
CN1/C(=C\C=N\NC(=O)c2ccccc2Br)C(C)(C)c2ccccc21	25	/	/	/	/
CCOc1ccc(S(=O)(=O)N(CCO)CCO)cc1-c1nc2c(C(C)(C)C)nn(C)c2c(=O)[nH]1	14	1.1	-7	0.4	59*
CC(=O)c1ccc(S(=O)(=O)Nc2cccc(S(=O)(=O)NC3=NCCC3)c2)cc1	13	/	/	/	/
CCOC(=O)c1cccc(NC(=O)c2ccc(N(C)C)cc2)c1	5	/	/	/	/
COc1ccc2c(c1)CCC/C2=N\NC(=O)c1ccoc1C	25	/	/	/	/
Cn1c(=O)cc(SCC(=O)N2CCN(c3ccccn3)CC2)c2ccccc21	7	0.8	15	0.4	62*
CS(=O)(=O)N1CCC(C(=O)Nc2ccc(F)cc2F)CC1	5	/	/	/	/
CC1=Nn2c(nnc2C2CCCCC2)SC1	4	0.9	8	1	-1
COc1ccccc1N(CC(=O)NC(C)(C)C)C(=O)Cn1nnc(-c2ccc(C)o2)n1	17	0.8	18	0.8	22
CCCn1c(SCC(=O)N2CCCc3ccccc32)nnc1-c1ccccn1	2	0.2	79*	1.1	-8
CCCc1cc(=O)n2[nH]cnc2n1	10	1.2	-18	1.1	-14
c1ccc(-c2noc(CN3CCN(c4ccccc4)CC3)n2)cc1	14	0.3	71*	0.6	45
Cc1ccccc1C(=NC(=O)c1ccccc1)c1ccccc1	9	0.7	27	0.8	20
CC(C)(C)c1ccc(C(=O)Nc2ccccc2NC(=O)c2ccco2)cc1	1	/	/	/	/
CCCn1c(NCc2ccc(N(C)C)cc2)nc2ccccc21	10	0.1	92*	0.8	24
O=C(CN1CCN(CC(=O)Nc2ccccc2Cl)CC1)Nc1ccc2c(c1)OCCO2	24	0.1	91*	0.5	51*
O=C(c1c(F)cccc1F)N1CCN(c2cccc(C(F)(F)F)c2)CC1	14	0.1	94*	0.2	80*
O=c1[nH]c(=O)n(Cc2ccco2)c2c1C(C(F)(F)F)(C(F)(F)F)N=C(CCc1ccccc1)N2	8	0.8	22	0.3	68*
CC(Oc1ccc(Cl)cc1Cl)C(=O)N/N=C1\CCCc2ccccc21 (configuration not stated)	6	0.6	43	0.4	60*
COCCCNC(=O)c1c(NC(=O)C2COc3ccccc3O2)sc2c1CCCC2 (configuration not stated)	21	0.2	82*	0.1	92*
